PubChem BioAssay AID1508622 (National Center for Advancing Translational Sciences (NCATS), 2021)
Active and inactive are the calls of the source. Calls come from the whole dose curve; as a rule, active = well fitted activation curve with a large enough effect; inconclusive = small, poorly fitted or top-dose-only effect; inactive = no such curve, though single readings can be large or run the other way.

Assay: Confirmatory qHTS for Identification of Small Molecule Activators of Huntingtin-Antisense Promoter Activity
Conditions: HEK293 HTT-AS promoter firefly luciferase reporter, 24 h; series mostly up to 57.5 µM
Outline: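 Activity normalized between vehicle control (0%) and zero RLU (-100%) from firefly luminescence (Dual-Glo). Compounds, up to 57.5 uM final, incubated 24 h at 37C on HEK293 reporter cells plated 24 h earlier.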
Potency is the fitted concentration of half-maximal effect.

Potency, active:
CN(C)c1ccc(Nc2nc(N)n(C(=O)c3c(F)cccc3F)n2)cc1 30.1 µM, CC(=O)c1ccc(NS(=O)(=O)c2ccc3[nH]c(=O)[nH]c3c2)cc1 7.57 µM

Potency, inactive:
CCn1c(=O)sc2cc(NS(=O)(=O)c3ccc(F)c(C)c3)ccc21, COc1cc(CNc2ccc3[nH]c(=O)[nH]c3c2)cc(Br)c1OCc1ccc(F)cc1, Cc1ccc(N(C)C(=O)Cn2cnc3onc(-c4ccc(F)cc4)c3c2=O)cc1C, COc1ccc(CCNC(=O)c2ccc3c(c2)CCN3S(=O)(=O)c2ccc(C)cc2)cc1OC, Cc1ccc(NCc2cccn2-c2nnc(N3CCC(C(=O)NC(C)C)CC3)s2)cc1, Cc1ccc(SCc2nc(-c3ccc(C(=O)NCc4ccccc4Cl)cc3)oc2C)cc1, Cn1c(=O)n(C)c2cc(NS(=O)(=O)c3ccc(F)cc3)ccc21, Cc1ccc(-c2[nH]c3ccccc3c2SCCNC(=O)c2ccc(S(=O)(=O)N(C)C)cc2)cc1, O=C(CN1CCCN(S(=O)(=O)c2ccc(Br)cc2)CC1)Nc1cccc(C(F)(F)F)c1, Cc1oc(-c2cccc(Cl)c2)nc1CN1CCC(C(=O)NCCCN2CCN(c3ccc(F)cc3)CC2)CC1, COc1ccc(S(=O)(=O)NCCc2sc3nc(-c4ccc(C)cc4)nn3c2C)cc1F, CCOc1ccc(CCNC(=O)c2cccc(-n3c(C)nc4cccnc43)c2)cc1, COc1ccc(C(=O)NCC(c2cccnc2)N2CCc3ccccc32)cc1 (stereo not drawn), COc1cccc(CNC(=O)c2ccc(-c3nc(COc4ccccc4)c(C)o3)cc2)c1, CCCOC(=O)c1cccc(NC(=O)c2c(-c3ccccc3Cl)noc2C)c1, Cc1ccc(CNC(=O)Nc2cc(C(=O)NCc3ccc(C(C)C)cc3)ccc2N2CCCC2)cc1, COc1ccc(NC(=O)c2ccc(-c3nc(CSc4ccc(C)cc4)c(C)o3)cc2)cc1Cl, Cc1ccc(SCc2nc(-c3ccc(C(=O)NCC(C)c4ccccc4)cc3)oc2C)cc1 (stereo not drawn), Cc1cccc(N2CCN(S(=O)(=O)c3ccc(F)c(C(=O)Nc4cccc(Cl)c4C)c3)CC2C)c1 (stereo not drawn), O=C(NCCCN1CCN(c2ccccc2)CC1)c1ccc2nc(CCc3ccccc3)oc2c1, COCCn1c2c([n+](Cc3cnccn3)c1C)C(=O)c1ccccc1C2=O, Cc1cc(C)cc(OCCn2c(C3CC(=O)N(c4ccccc4Cl)C3)nc3ccccc32)c1 (stereo not drawn), CCOc1ccccc1CNC(=O)c1ccc(NC(=O)N2CCSc3ncccc32)cc1, COc1cc(C2CC(=O)c3c([nH]c(C(=O)OCc4ccc(C)cc4)c3C)C2)cc(OC)c1OC (stereo not drawn), Cc1cccc(NC(=O)Cc2ccc(-n3c(C)nc4cccnc43)cc2)c1C, CCN(C(=O)c1oc2ccc(S(=O)(=O)N3CCCCCC3)cc2c1C)c1ccccc1, C#CCOc1ccc(-c2nnc(Nc3cccc(C)c3)c3ccccc23)cc1, CCOc1ccc(-n2ccnc2SCC(=O)Nc2ccc3c(c2)OCO3)cc1, Cc1ccc(C)c(N2CCN(C(=O)C3CCCN(S(=O)(=O)c4ccc5c(c4)oc(=O)n5C)C3)CC2)c1 (stereo not drawn), Cc1ccc(CSc2ncc(Cl)c(C(=O)NCCc3ccc(S(N)(=O)=O)cc3)n2)cc1, Cc1c(Cl)cccc1-n1ncc(C(=O)Nc2ccc(F)cc2F)c1C1CCN(C(=O)OC(C)(C)C)CC1, Cc1cc(N2CCC(C)CC2)nc2ccc(NC(=O)CCC(=O)N3CCN(c4cccc(C(F)(F)F)c4)CC3)cc12, Cc1cccc(-n2c(-c3ccco3)nc3c(cnn3-c3ccccc3C)c2=O)c1, COc1ccc(S(=O)(=O)N(CCc2ccccc2)CC(=O)Nc2cc(C)cc(C)c2)cc1OC, CCCCN(C)CCCNC(=O)Cn1ncc2c3ccccc3n(Cc3ccccc3F)c2c1=O, Cc1ccc2nc(CSc3nnc(NC(=O)COc4ccccc4)s3)cc(=O)n2c1
